An excerpt weighted towards active compounds, which were near 5.3% of everything screened.
Lassa entry inh = qHTS for Inhibitors of binding or entry into cells for Lassa Virus | Lassa virus pseudotype entry inhibition, cell reporter | Potency, µM (top dose mostly 37.9 µM), for the others: at the top dose activity change, negative = inhibition, most hits filed as inhibitors | 1.2% of 300,000 active; calls by dose curve; tested in HEK293 cells; also: nearly all actives have a fitted effect of over 50% in size
Vaccinia Venus = qHTS for Stage-Specific Inhibitors of Vaccinia Orthopoxvirus: Venus Reporter Primary qHTS; Vaccinia virus Venus reporter expression, fluorescence; Potency, µM (titrated, usually from 36.5 µM), inactives show at the highest dose activity change, negative = inhibition, most hits filed as inhibitors; 0.46% of 330,000 active; AID 720580, 2013; calls by dose curve; tested in A549 cells; also: nearly all actives have a fitted effect of over 30% in size
HCV inhibitor = qHTS Assay for Inhibitors of Hepatitis C Virus (HCV); Huh7.5.1 HCVcc-Cre infection, luciferase reporter, 44 h; Potency, µM (highest dose often 41.8 µM), without a hit: at the highest dose activity change, negative = inhibition, most hits filed as inhibitors; 3.4% of 340,000 active; active = well fitted inhibition curve with a large enough effect; inconclusive = small, poorly fitted or top-dose-only effect, or another doubt; inactive = no such curve, though single readings can be large or run the other way
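After 44 h co-culture of compound, cells and HCVcc-Cre (~0.5 moi), substrate is added for 15 min at room temperature and luciferase measured over 15 sec. Cells were seeded at 1,000/well and pre-cultured 4 h.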
VACV mCherry inh = qHTS for Stage-Specific Inhibitors of Vaccinia Orthopoxvirus: mCherry Reporter Primary qHTS. Vaccinia virus mCherry reporter infection, fluorescence. Potency, µM (top dose mostly 36.5 µM), without a hit: top-dose activity change, negative = inhibition, most hits filed as inhibitors. 0.63% of 310,000 active; calls by dose curve; tested in A549 cells; also: nearly all actives have a fitted effect of over 35% in size
MARV entry inh = qHTS for inhibitors of binding or entry into cells for Marburg Virus | Marburg virus pseudotyped entry inhibition, cell reporter | Potency, µM (doses to about 37.8 µM), without a hit: top-dose activity change, negative = inhibition, actives largely listed as inhibitors | 1.8% of 300,000 active | AID 540276, 2011; calls by dose curve; tested in HEK293 cells
FMDV inh = High Throughput Screening for Foot and Mouth Disease Virus Antivirals | Potency, µM (top dose mostly 57.9 µM), for the others: top-dose activity change, negative = inhibition, hits mostly inhibitors | 1.2% of 410,000 active | FMDV antiviral cell-based qHTS; calls by dose curve; tested in HEK293T cells; also: read-out not given here; nearly all actives have a fitted effect of over 45% in size
* hit, by the source's call; i = inactive; ? = inconclusive; / = no result shown; [ ] = another dose, or the depositor's remark. % is scaled to controls: 0 for no effect and ±100 for the full control effect; potency is read from the fitted curve at half-maximal effect.

SMILES	Lassa entry inh	Vaccinia Venus	HCV inhibitor	VACV mCherry inh	MARV entry inh	FMDV inh
O=C(Nc1ccc(Cl)c(Cl)c1)c1cccc(S(=O)(=O)NCc2cccnc2)c1	13µM*	?	14µM*	28µM*	?	?
COc1cc(N)c(NC(=O)/C=C/c2nc3cc(OC)c(OC)cc3[nH]2)cc1OC	/	-10%	/	-22%	/	/
N#C[C@H](C(=O)NC1CC1)c1nc2ccccc2nc1N1CCN(C/C=C\c2ccccc2)CC1	/	/	/	/	0%	/
COc1ccc(NC(=O)Cc2coc3cc(C)c(C(C)C)cc23)cc1S(=O)(=O)N1CCOCC1	?	?	7.1µM*	?	?	0%
CN1/C(=C\C(=O)c2cccc(S(=O)(=O)N3CCCCC3)c2)C(C)(C)c2ccccc21	-11%	/	2%	/	-6%	0%
CCSC1(SCC)N=C(N)C2(C#N)C(c3ccc(F)cc3)C12C#N (configuration not stated)	?	-13%	1%	-15%[1.46 µM]	?	14µM*
Cn1c(SCC(=O)NNC(=O)c2ccccc2)nnc1C(F)(F)F	/	/	9%	/	/	11%
Brc1ccc(N=Nc2ccc3ccccc3n2)cc1	1.1µM*	-3%	-25%	-1%	?	10µM*
N#C/C(C(=O)NCc1ccccc1)=C1\S[C@H](CCO)C(=O)N1c1ccccc1	/	/	/	/	-5%[46.1 µM]	/
Cc1ccc(C)n1-c1c(C(=O)NCC(C)c2ccccc2)sc2ncccc12 (configuration not stated)	2%[46.1 µM]	-18%	/	-13%	/	0%
CC(=O)Nc1nonc1NC(=O)COc1ccccc1	-2%	3%	13%	i	6%[46.1 µM]	5%
CS(=O)(=O)c1ccc(-n2nnc3ccccc32)c([N+](=O)[O-])c1	-27%[46.1 µM]	-18%	-11%	-28%	?	-8%
CC(C)C(=O)NC(c1ccco1)c1ccc2cccnc2c1O (configuration not stated)	?	?	4µM*	/	?	-18%
CCOc1ccc(C(=O)N/N=C/c2ccccc2[N+](=O)[O-])cc1	?	-18%	-25%	-14%	12µM*	?
OC1(CNCc2cn[nH]c2-c2cc3ccccc3o2)CCCCC1	-30%	-7%	?	-5%	7.9µM*	-25%
C=C(C)Cn1c(CN(C)Cc2ccccc2)nc2c1c(=O)n(C)c(=O)n2C	/	/	11µM*	/	/	?
CC(=O)Nc1ccc(C(=O)COC(=O)C2CC2C)c(F)c1 (configuration not stated)	-9%	-9%	13µM*	-26%	?	-16%
O=C1NC(c2ccccc2)=C(c2ccccc2)C1=O	1%	-4%	2%	i	2%	-5%
COc1ccc(OC)c(C2=NOC(C(=O)Nc3ccccc3SC)C2)c1 (configuration not stated)	-6%	/	-29%	/	1%	15%
CCCN1C(=O)c2ccccc2NC1c1ccc(OC)cc1O (configuration not stated)	1.6µM*	-14%	11%	/	?	?
C=CCOC(=O)C(C(C)=O)[C@@H](NC(=O)OC)c1ccc(F)cc1 (some centres not stated)	/	/	/	/	20%[14.2 µM]	/
Cc1ccc2[nH]cc(C(O)c3c[nH]c4ccc(C)cc34)c2c1	/	-14%	/	-13%	/	/
Cc1cc(C(=O)CCl)c(C)n1CCc1ccc(F)cc1	?	-2%	?	-8%	?	28µM*

High-throughput results as filed in PubChem.
